In PubChem BioAssay (Tox21):
Values joined by “and” are separate entries in the source; they are usually repeats but may differ in a detail not shown here. Identical values can stand only once. Inconclusive results are not listed. Where a call stands in place of a potency, no number is given. More than one record can exist for a structure, and the calls need not agree. Active and inactive are the calls of the source. Unless noted, calls come from the whole dose curve; as a rule, active = well fitted curve in the direction sought with a large enough effect in the repeat runs; inconclusive = weak or mixed curves; inactive = no such curve, though single readings can be large; an effect the other way counts as inactive or inconclusive.

Key:
[1] = qHTS assay to identify small molecule antagonists of the glucocorticoid receptor (GR) signaling pathway - cell viability counter screen (AID 720693); note: nearly all actives have a fitted effect of over 55% in size; note: potency is the fitted concentration of half-maximal effect
[2] = qHTS assay for identifying genotoxic compounds that show differential cytotoxicity against isogenic chicken DT40 cell lines with known DNA damage response pathways - wild type cell line (AID 743012); note: nearly all actives have a fitted effect of over 60% in size; note: potency is the fitted concentration of half-maximal effect
Method in brief: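 Using parental DT40 (300 cells/well), compounds delivered in DMSO incubate 40 h at 37 C/5% CO2. CellTiter-Glo reagent then stands 30 min at room temperature, and luminescence gives cell viability.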

[3] = qHTS assay for identifying genotoxic compounds that show differential cytotoxicity against isogenic chicken DT40 cell lines with known DNA damage response pathways - Rev3 mutant cell line (AID 743014); note: nearly all actives have a fitted effect of over 55% in size; note: potency is the fitted concentration of half-maximal effect
[4] = qHTS assay for identifying genotoxic compounds that show differential cytotoxicity against isogenic chicken DT40 cell lines with known DNA damage response pathways - Rad54/Ku70 mutant cell line (AID 743015); note: nearly all actives have a fitted effect of over 60% in size; note: potency is the fitted concentration of half-maximal effect
[5] = qHTS assay to identify small molecule antagonists of the androgen receptor (AR) signaling pathway - cell viability counter screen (AID 743033; note: nearly all actives have a fitted effect of over 45% in size; note: potency is the fitted concentration of half-maximal effect)
[6] = biological target: Androgen receptor (Homo sapiens) (UniProt P10275); experiment: qHTS assay to identify small molecule antagonists of the androgen receptor (AR) signaling pathway (AID 743035; active = well fitted inhibition curve with a large enough effect in the signal ratio in the repeat runs, not every such curve was filed as active; the % refers to the signal ratio; note: potency is the fitted concentration of half-maximal effect)
Method in brief: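 Using qHTS, AR-UAS-bla GripTite HEK293 cells received compound, then R1881, and were cultured 16 h at 37C/5% CO2 before a 2 h room-temperature LiveBLAzer B/G FRET substrate step and fluorescence measurement.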

[7] = biological target: Androgen receptor (Homo sapiens) (UniProt P10275); experiment: qHTS assay to identify small molecule agonists of the androgen receptor (AR) signaling pathway (AID 743036; active = well fitted activation curve with a large enough effect in the signal ratio in the repeat runs, with a control signal flat, not every such curve was filed as active; the % refers to the signal ratio)
Method in brief: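 Activation was read as beta-lactamase FRET signal from LiveBLAzer B/G substrate, added for 2 h at room temperature. Before that, GeneBLAzer AR-UAS-bla GripTite (HEK293) cells had 16 h compound exposure at 37C.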

[8] = biological target: Androgen receptor (Homo sapiens) (UniProt P10275); experiment: qHTS assay to identify small molecule agonists of the androgen receptor (AR) signaling pathway using the MDA cell line (AID 743040; note: nearly all actives have a fitted effect of over 20% in size)
Method in brief: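 MDA-kb2 breast carcinoma cells stably carrying an MMTV-driven luciferase reporter (AR- and GR-responsive) were seeded and held 5 h at 37C, 0% CO2, then exposed to compounds in DMSO for 16 h. Luminescence was read 30 min after ONE-Glo addition.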

[9] = qHTS assay to identify small molecule antagonists of the androgen receptor (AR) signaling pathway using the MDA cell line - cell viability counter screen (AID 743041; note: nearly all actives have a fitted effect of over 45% in size; note: potency is the fitted concentration of half-maximal effect)
Method in brief: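 MDA-kb2 AR-luc human breast carcinoma cells (MMTV-luciferase, AR/GR responsive) were treated with compounds plus R1881 agonist for 16 h at 37 °C. Viability was read as CellTiter-Fluor fluorescence in the same wells as the reporter assay.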

[10] = biological target: Androgen receptor (Homo sapiens) (UniProt P10275); experiment: qHTS assay to identify small molecule antagonists of the androgen receptor (AR) signaling pathway using the MDA cell line (AID 743042; note: nearly all actives have a fitted effect of over 55% in size; note: potency is the fitted concentration of half-maximal effect)
Method in brief: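 MDA-kb2 cells (human breast carcinoma, stably carrying an MMTV-luciferase reporter responsive to AR and GR) were plated at 3,000 cells/well and preincubated 5 hr at 37C, then given compound plus R1881 agonist for 16 h. ONE-Glo luminescence was read.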

Sequence of Androgen receptor (Homo sapiens) (P10275 whole entry, looked up): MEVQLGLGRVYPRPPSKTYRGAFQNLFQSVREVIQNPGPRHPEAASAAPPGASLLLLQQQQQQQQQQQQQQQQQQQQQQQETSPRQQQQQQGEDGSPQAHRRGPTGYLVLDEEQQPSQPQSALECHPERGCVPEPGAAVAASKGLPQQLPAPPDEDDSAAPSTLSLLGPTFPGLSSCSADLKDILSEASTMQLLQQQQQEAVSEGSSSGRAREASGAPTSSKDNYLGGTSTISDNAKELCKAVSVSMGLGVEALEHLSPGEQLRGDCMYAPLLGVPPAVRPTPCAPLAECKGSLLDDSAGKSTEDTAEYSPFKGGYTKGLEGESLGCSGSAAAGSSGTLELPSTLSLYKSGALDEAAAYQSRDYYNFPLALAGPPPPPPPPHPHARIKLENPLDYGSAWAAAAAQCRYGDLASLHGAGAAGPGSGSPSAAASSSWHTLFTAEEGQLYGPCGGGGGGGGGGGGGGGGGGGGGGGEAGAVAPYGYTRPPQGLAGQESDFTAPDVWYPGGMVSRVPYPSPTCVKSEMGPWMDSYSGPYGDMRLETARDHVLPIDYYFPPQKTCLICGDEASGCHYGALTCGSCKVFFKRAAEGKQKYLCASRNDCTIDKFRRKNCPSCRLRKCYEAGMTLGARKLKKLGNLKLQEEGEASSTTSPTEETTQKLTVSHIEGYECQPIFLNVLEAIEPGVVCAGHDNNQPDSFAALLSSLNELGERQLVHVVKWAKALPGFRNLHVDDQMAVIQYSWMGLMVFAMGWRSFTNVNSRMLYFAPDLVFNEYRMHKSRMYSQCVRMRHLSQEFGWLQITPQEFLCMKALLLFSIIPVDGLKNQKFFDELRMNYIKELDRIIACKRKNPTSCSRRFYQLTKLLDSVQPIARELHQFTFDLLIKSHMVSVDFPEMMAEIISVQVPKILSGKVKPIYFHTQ

CCCCCCc1ccc(O)cc1O
Potency [1]: inactive | Potency [2]: 48.6 µM (active) | Potency [3]: 54.6 µM (active) and 38.6 µM (active) | Potency [4]: 21.7 µM (active) | Potency [5]: inactive | Potency [6]: inactive and 43.8 µM (active) and 43.6 µM (active) | outcome [7]: inactive | outcome [8]: inactive | Potency [9]: inactive | Potency [10]: inactive

CN1CCc2cccc3c2[C@H]1Cc1ccc(O)c(O)c1-3
Potency [1]: inactive | Potency [2]: 9.44 µM (active) and 15.5 µM (active) and 12.8 µM (active) | Potency [3]: 11.9 µM (active) and 6.93 µM (active) and 9.09 µM (active) | Potency [4]: 16.8 µM (active) and 12.3 µM (active) and 8.1 µM (active) | Potency [5]: 55.5 µM (active) | Potency [9]: inactive

CCCC[P+](CCCC)(CCCC)CCCC
Potency [1]: inactive | Potency [2]: 1.08 µM (active) and 7.84 µM (active) and 4.33 µM (active) | Potency [3]: 684 nM (active) and 3.93 µM (active) | Potency [4]: 609 nM (active) and 3.5 µM (active) | Potency [5]: inactive | Potency [9]: inactive

CCCCC1(COC(=O)CCC(=O)O)C(=O)N(c2ccccc2)N(c2ccccc2)C1=O
Potency [1]: inactive | Potency [2]: inactive | Potency [3]: inactive | Potency [4]: inactive | Potency [5]: inactive | Potency [6]: inactive | outcome [7]: inactive | outcome [8]: inactive | Potency [9]: inactive | Potency [10]: inactive

NS(=O)(=O)O
Potency [1]: inactive | Potency [2]: inactive | Potency [3]: inactive | Potency [4]: inactive | Potency [5]: inactive | Potency [9]: inactive

CN[C@H]1CC[C@@H](c2ccc(Cl)c(Cl)c2)c2ccccc21
Potency [1]: inactive | Potency [2]: 5.96 µM (active) | Potency [3]: 8.41 µM (active) | Potency [4]: 7.5 µM (active) | Potency [5]: 23.9 µM (active)

CCCCNC(=O)NS(=O)(=O)c1ccc(C)cc1
Potency [1]: inactive | Potency [2]: inactive | Potency [3]: inactive | Potency [4]: inactive | Potency [5]: inactive | Potency [9]: inactive

CC(=O)C(=O)O
Potency [1]: inactive | Potency [2]: inactive | Potency [3]: inactive | Potency [4]: inactive | Potency [5]: inactive | Potency [9]: inactive

Cc1c(C(=O)O)c(O)cc2c1C(=O)c1c(O)c([C@@H]3O[C@H](CO)[C@@H](O)[C@H](O)[C@H]3O)c(O)c(O)c1C2=O
Potency [1]: inactive | Potency [2]: inactive | Potency [3]: inactive and 59.6 µM (active) and 54.5 µM (active) | Potency [4]: 53.1 µM (active) and 48.6 µM (active) | Potency [5]: inactive | Potency [9]: 59.6 µM (active) and 27.3 µM (active)

CC(=O)Nc1c(I)c(NC(C)=O)c(I)c(C(=O)O)c1I
Potency [1]: inactive | Potency [2]: inactive | Potency [3]: inactive | Potency [4]: inactive | Potency [5]: inactive | Potency [9]: inactive

CCCCOC(=O)c1ccc(O)cc1
Potency [1]: inactive | Potency [2]: inactive | Potency [3]: inactive and 61.1 µM (active) | Potency [4]: inactive and 61.1 µM (active) | Potency [5]: inactive | Potency [6]: inactive | outcome [7]: inactive | outcome [8]: inactive | Potency [9]: inactive | Potency [10]: inactive

COc1ccc2c(c1)c(CC(=O)O)c(C)n2C(=O)c1ccc(Cl)cc1
Potency [1]: inactive | Potency [2]: inactive | Potency [3]: inactive | Potency [4]: inactive | Potency [5]: inactive | outcome [8]: inactive | Potency [9]: inactive | Potency [10]: inactive

C[C@](N)(Cc1ccc(O)c(O)c1)C(=O)O
Potency [1]: inactive | Potency [2]: inactive | Potency [3]: inactive and 61.6 µM (active) and 60.9 µM (active) | Potency [4]: inactive and 60.9 µM (active) | Potency [5]: inactive | Potency [9]: inactive

Nc1ccc(S(N)(=O)=O)cc1
Potency [1]: inactive | Potency [2]: inactive | Potency [3]: 68.9 µM (active) and inactive | Potency [4]: inactive and 61.4 µM (active) | Potency [5]: inactive | Potency [9]: inactive

CN(C)C(=O)Nc1ccc(Cl)c(Cl)c1
Potency [1]: inactive | Potency [2]: inactive | Potency [3]: inactive and 54.5 µM (active) | Potency [4]: inactive | Potency [5]: inactive | Potency [6]: inactive | outcome [7]: inactive | outcome [8]: inactive | Potency [9]: inactive | Potency [10]: inactive

CN1CCC[C@H]1c1cccnc1
Potency [1]: inactive | Potency [2]: inactive | Potency [3]: inactive | Potency [4]: inactive | Potency [5]: inactive | Potency [9]: inactive

NS(=O)(=O)c1cc2c(cc1Cl)NCNS2(=O)=O
Potency [1]: inactive | Potency [2]: inactive | Potency [3]: inactive | Potency [4]: inactive | Potency [5]: inactive | Potency [9]: inactive

Cn1c(=O)c2c(ncn2C)n(C)c1=O
Potency [1]: inactive | Potency [2]: inactive | Potency [3]: inactive and 49.2 µM (active) | Potency [4]: inactive and 49.2 µM (active) | Potency [5]: inactive

CCOc1ccc(NC(C)=O)cc1
Potency [1]: inactive | Potency [2]: inactive | Potency [3]: inactive | Potency [4]: inactive | Potency [5]: inactive | Potency [6]: inactive | outcome [7]: inactive | outcome [8]: inactive | Potency [9]: inactive | Potency [10]: inactive

Cc1ncc([N+](=O)[O-])n1CCO
Potency [1]: inactive | Potency [2]: inactive | Potency [3]: inactive | Potency [4]: inactive and 61.1 µM (active) | Potency [5]: inactive | Potency [9]: inactive

COc1ccc(CN(CCN(C)C)c2ccccn2)cc1
Potency [1]: inactive | Potency [2]: inactive | Potency [3]: inactive | Potency [4]: inactive | Potency [5]: inactive | Potency [9]: inactive

C1CCC(C(CC2CCCCN2)C2CCCCC2)CC1 (centres undefined)
Potency [1]: 21.3 µM (active) | Potency [2]: 2.66 µM (active) | Potency [3]: 4.73 µM (active) | Potency [4]: 5.96 µM (active) | Potency [5]: 23.9 µM (active) | outcome [8]: inactive | Potency [9]: 18.8 µM (active) | Potency [10]: 13.3 µM (active)

Cc1ncc([N+](=O)[O-])n1C
Potency [1]: inactive | Potency [2]: inactive | Potency [3]: inactive | Potency [4]: inactive | Potency [5]: inactive | Potency [9]: inactive

CNNCc1ccc(C(=O)NC(C)C)cc1
Potency [1]: inactive | Potency [2]: inactive | Potency [3]: inactive | Potency [4]: inactive | Potency [5]: inactive | Potency [9]: inactive

C=C1CC[C@H](O)C/C1=C\C=C1/CCC[C@]2(C)[C@@H]([C@H](C)CCCC(C)C)CC[C@@H]12
Potency [1]: 54.4 µM (active) | Potency [2]: 11.9 µM (active) and 54 µM (active) | Potency [3]: 26.6 µM (active) and 24.1 µM (active) | Potency [4]: 13.3 µM (active) and 15.2 µM (active) | Potency [5]: inactive | Potency [9]: inactive

CS(=O)(=O)OCCCCOS(C)(=O)=O
Potency [1]: inactive | Potency [2]: inactive | Potency [3]: inactive | Potency [4]: inactive | Potency [5]: inactive | Potency [9]: inactive

CN(C)C(=S)SC(=S)N(C)C
Potency [1]: inactive | Potency [2]: 944 nM (active) and 1.11 µM (active) and 172 nM (active) | Potency [3]: 1.19 µM (active) and 886 nM (active) and 96.9 nM (active) | Potency [4]: 750 nM (active) and 789 nM (active) and 96.9 nM (active) | Potency [5]: 7.56 µM (active) and 1.42 µM (active) and 2.75 µM (active) | Potency [9]: 6.99 µM (active) and 6.27 µM (active) and 1.22 µM (active)

COc1ccc(OC(F)(F)F)cc1CN[C@H]1CCCN[C@H]1c1ccccc1
Potency [1]: inactive | Potency [2]: 15.4 µM (active) | Potency [3]: 30.6 µM (active) | Potency [4]: 27.3 µM (active) | Potency [5]: 49 µM (active)

CC(O)(P(=O)(O)O)P(=O)(O)O
Potency [1]: inactive | Potency [2]: inactive | Potency [3]: inactive | Potency [4]: inactive | Potency [5]: inactive | Potency [9]: inactive

CCCCCCCCCCCC[N+](C)(C)Cc1ccccc1
Potency [1]: 8.49 µM (active) and 19.1 µM (active) and 18.9 µM (active) | Potency [2]: 422 nM (active) and 151 nM (active) and 1.05 µM (active) | Potency [3]: 298 nM (active) and 67.3 nM (active) and 1.05 µM (active) | Potency [4]: 668 nM (active) and 107 nM (active) and 1.05 µM (active) | Potency [5]: 21.3 µM (active) and 19.1 µM (active) and 21.2 µM (active) | Potency [9]: 29.8 µM (active) and 23.9 µM (active) and 37.4 µM (active)

C/C=C/C=C/C(=O)O
Potency [1]: inactive | Potency [2]: inactive and 61.1 µM (active) | Potency [3]: inactive | Potency [4]: inactive and 61.1 µM (active) | Potency [5]: inactive | Potency [9]: inactive

CC(=O)CCC(=O)O
Potency [1]: inactive | Potency [2]: inactive | Potency [3]: inactive | Potency [4]: inactive | Potency [5]: inactive | Potency [9]: inactive

O=S1(=O)OC(c2ccc(O)cc2)(c2ccc(O)cc2)c2ccccc21
Potency [1]: inactive | Potency [2]: inactive | Potency [3]: inactive | Potency [4]: inactive and 43.3 µM (active) | Potency [5]: inactive | Potency [9]: 48.6 µM (active) and 61.1 µM (active)

NC(=O)c1cccnc1
Potency [1]: inactive | Potency [2]: inactive | Potency [3]: inactive | Potency [4]: inactive | Potency [5]: inactive | Potency [9]: inactive

Cc1cc(=O)oc2cc(O)ccc12
Potency [1]: inactive | Potency [2]: inactive | Potency [3]: inactive | Potency [4]: inactive | Potency [5]: inactive | Potency [9]: inactive

O=C1NS(=O)(=O)c2ccccc21
Potency [1]: inactive | Potency [2]: inactive | Potency [3]: inactive | Potency [4]: inactive | Potency [5]: inactive | Potency [9]: inactive

CC(C)C(=O)Nc1ccc([N+](=O)[O-])c(C(F)(F)F)c1
Potency [1]: inactive | Potency [2]: 13.3 µM (active) and 44.5 µM (active) and 19.3 µM (active) | Potency [3]: 29.8 µM (active) and 25 µM (active) and 30.6 µM (active) | Potency [4]: 18.8 µM (active) and 22.3 µM (active) and 19.3 µM (active) | Potency [5]: inactive and 25.2 µM (active) and 49 µM (active) | Potency [9]: inactive

CC(=O)CC(c1ccccc1)c1c(O)c2ccccc2oc1=O (centres undefined)
Potency [1]: inactive | Potency [2]: inactive | Potency [3]: inactive | Potency [4]: inactive | Potency [5]: inactive | Potency [9]: inactive
